Experimental findings from PubChem BioAssay (EPA / NIEHS) are described below.

Calls of active or inactive are those of the source. The calls were made as follows: active = hit-call score of the fitted dose curve at least 0.9, where 1 is the maximum; inactive = score below 0.9.

Sequence of Aryl hydrocarbon receptor (Homo sapiens) (P35869 whole entry, looked up): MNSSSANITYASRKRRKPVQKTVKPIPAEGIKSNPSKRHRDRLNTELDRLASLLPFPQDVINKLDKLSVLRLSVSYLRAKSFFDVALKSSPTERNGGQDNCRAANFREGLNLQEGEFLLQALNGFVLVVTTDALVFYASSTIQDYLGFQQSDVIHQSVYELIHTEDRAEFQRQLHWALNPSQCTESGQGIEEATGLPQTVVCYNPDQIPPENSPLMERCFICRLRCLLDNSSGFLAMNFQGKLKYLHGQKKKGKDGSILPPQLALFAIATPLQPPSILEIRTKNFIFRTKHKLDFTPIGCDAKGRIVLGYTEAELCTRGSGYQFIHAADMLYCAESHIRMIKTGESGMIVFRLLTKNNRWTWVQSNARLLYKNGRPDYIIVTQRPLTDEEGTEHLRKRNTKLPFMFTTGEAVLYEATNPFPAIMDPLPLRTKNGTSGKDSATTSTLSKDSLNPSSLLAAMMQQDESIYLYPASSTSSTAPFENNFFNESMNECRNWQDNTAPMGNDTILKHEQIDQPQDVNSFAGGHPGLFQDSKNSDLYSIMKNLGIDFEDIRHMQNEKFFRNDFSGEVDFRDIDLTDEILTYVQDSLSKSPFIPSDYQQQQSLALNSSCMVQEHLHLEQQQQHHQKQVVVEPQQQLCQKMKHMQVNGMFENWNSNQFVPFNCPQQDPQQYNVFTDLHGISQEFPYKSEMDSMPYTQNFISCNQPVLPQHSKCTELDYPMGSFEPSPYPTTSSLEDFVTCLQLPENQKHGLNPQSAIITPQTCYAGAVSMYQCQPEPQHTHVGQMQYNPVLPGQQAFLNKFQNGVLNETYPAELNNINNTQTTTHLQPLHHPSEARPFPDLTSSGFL

System in one experiment: not listed separately
The experiment can be described thus: ATG_DR4_LXR_CIS: Attagene CIS-FACTORIAL HepG2 Assay for human Liver X Receptor (LXR), DR4 submotif (AID 2282929). Conditions: HepG2 Attagene DR4 cis-reporter, mRNA transcription; actives raise or lower the signal. An outline of the steps: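 HepG2, transient MRTU transfection, cis-element (DR4) promoter; 24 h compound exposure; total RNA → oligo(dT) RT → PCR → 6-FAM primer extension → HpaI cut → CE. Gain/loss vs DMSO, bidirectional fit.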
`CCOC(=O)CC(C)O` (stereo unspecified): the call was inactive.
On the same count and under the same terms, then `CCCC(=O)OCCc1ccccc1`, with “inactive”; and `CC1(C)O[C@@H]2[C@@H](CO[C@@]3(COS(N)(=O)=O)OC(C)(C)O[C@@H]23)O1`, with “inactive”; and `[Cl][Au]([Cl])[Cl]`, with “inactive”.
Still for that read-out and setting: then `CCCCCC(C=O)=Cc1ccccc1`, with “inactive”; and `C=CC(C)C#N` (stereo unspecified), with “inactive”.
A word on the AC50: it is the concentration giving half of the maximal activity seen. With `C[C@H]1O[C@@H](O[C@H]2[C@@H](O)C[C@H](O[C@H]3[C@@H](O)C[C@H](O[C@H]4CC[C@@]5(C)[C@H](CC[C@@H]6[C@@H]5C[C@@H](O)[C@]5(C)[C@@H](C7=CC(=O)OC7)CC[C@]65O)C4)O[C@@H]3C)O[C@@H]2C)C[C@H](O)[C@@H]1O`, the AC50 is 0.11 µM (active).
Still for that read-out and setting: then `ClC(c1ccccc1)(c1ccccc1)c1ccccc1`, with 5.95 µM (active).
With `O=c1c(O)c(-c2ccc(O)cc2)oc2cc(O)cc(O)c12`, the outcome was inactive.
Still for that read-out and setting: then `CN1CCOCC1`, with “inactive”.
`CC/C=C\CC/C=C/CO`: the result was inactive.
Same read-out and setting: next, `CS(=O)(=O)c1ccc(C2=C(c3ccccc3)C(=O)OC2)cc1`: “inactive”; `CC1C2CC(CC2C2CCCC(O)C2)C1(C)C` (stereo unspecified): “inactive”.
`COC(=O)Nc1ccc(Cl)c(Cl)c1`: the AC50 was 26.2 µM (active).
In the case of `CC(O)C1CCCCC1` (stereo unspecified), the compound was classed as inactive.
On the same count and under the same terms, then `Oc1c(Cl)cc(Cl)c(Cl)c1Cc1c(O)c(Cl)cc(Cl)c1Cl`, with “inactive”; and `N#Cc1ccc(CC(=O)c2cccc(C(F)(F)F)c2)cc1`, with “inactive”; and `COS(=O)(=O)O`, with “inactive”.
On the same count and under the same terms, then `CCCCCCOC(=O)CCC`, with “inactive”.
For the compound `COC(C)(C)CCCC(C)CC=O` (stereo unspecified), the result was inactive.
Still for that read-out and setting: next, `CSCCC=O`: “inactive”.
Same read-out and setting: next, `Brc1ccc(Br)c(Br)c1`: “inactive”; `Cc1cc(C)nc(NS(=O)(=O)c2ccc(N)cc2)n1`: “inactive”.
Regarding `CCOCCOCCOCC`, the compound was called inactive.
Still for that read-out and setting: then `C=C1C[C@]23C[C@@]1(O)CC[C@H]2[C@@]12C=C[C@H](O)[C@@](C)(C(=O)O1)[C@H]2[C@@H]3C(=O)O`, with “inactive”; and `OCc1cccc(Oc2ccccc2)c1`, with “inactive”.
Same read-out and setting: next, `C=CCN(CC=C)CC=C`: “inactive”.
Still for that read-out and setting: next, `CC(C)(N=C=O)c1cccc(C(C)(C)N=C=O)c1`: “inactive”; `C[Si]1(C)O[Si](C)(C)O[Si](C)(C)O1`: “inactive”; `CCOc1ccccc1O`: “inactive”.
With `Cc1cc(=O)oc2cc(N(C)C)ccc12`, the compound was classed as inactive.
The same measure, in the same setting: next, `CCCCOCC`: “inactive”.
Same read-out and setting: next, `C1CCCCC1`: “inactive”.
As for `CC1=CC[C@@]23C[C@@H]1C(C)(C)[C@@H]2CC[C@H]3C`, the AC50 is 165 µM (active).
Regarding `O=C1NC2NC(=O)NC2N1` (stereo unspecified), the compound was classed as inactive.
The same measure, in the same setting: then `Nc1ccc(NCCO)c([N+](=O)[O-])c1`, with “inactive”.
The same measure, in the same setting: next, `CC(C)(CO)[C@@H](O)C(=O)NCCC(=O)O`: “inactive”.
On the same count and under the same terms, next, `C[Si](C)(C)O[Si](C)(C)C`: “inactive”.

For a further experiment, the target named is Aryl hydrocarbon receptor (Homo sapiens) (UniProt P35869). The experiment can be described thus: ATG_Ahr_CIS: Attagene CIS-FACTORIAL HepG2 Assay for human Aryl Hydrocarbon Receptor (Ahr) (AID 2282930). Conditions: HepG2 AhR cis-factorial reporter transcription; actives raise or lower the signal. The essentials:
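Values derive from bidirectional fitting against DMSO negative control. Underlying signal: cis-element reporter mRNA in transiently transfected HepG2, harvested 24 h post-dose and measured by RT-PCR plus capillary electrophoresis.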
In the case of `CCOC(=O)CC(C)O` (stereo unspecified), the outcome was inactive.
Same read-out and setting: then `CCCC(=O)OCCc1ccccc1`, with “inactive”.
The same measure, in the same setting: next, `CC1(C)O[C@@H]2[C@@H](CO[C@@]3(COS(N)(=O)=O)OC(C)(C)O[C@@H]23)O1`: “inactive”.
Regarding `[Cl][Au]([Cl])[Cl]`, the AC50 is 39.8 µM (active).
On to `CCCCCC(C=O)=Cc1ccccc1`, for which the compound was called inactive.
Still for that read-out and setting: next, `C=CC(C)C#N` (stereo unspecified): “inactive”.
The same measure, in the same setting: next, `C[C@H]1O[C@@H](O[C@H]2[C@@H](O)C[C@H](O[C@H]3[C@@H](O)C[C@H](O[C@H]4CC[C@@]5(C)[C@H](CC[C@@H]6[C@@H]5C[C@@H](O)[C@]5(C)[C@@H](C7=CC(=O)OC7)CC[C@]65O)C4)O[C@@H]3C)O[C@@H]2C)C[C@H](O)[C@@H]1O`: “inactive”; `ClC(c1ccccc1)(c1ccccc1)c1ccccc1`: “inactive”; `O=c1c(O)c(-c2ccc(O)cc2)oc2cc(O)cc(O)c12`: “inactive”.
The same measure, in the same setting: next, `CN1CCOCC1`: “inactive”.
As to `CC/C=C\CC/C=C/CO`, the compound was called inactive.
In the case of `CS(=O)(=O)c1ccc(C2=C(c3ccccc3)C(=O)OC2)cc1`, the AC50 was 0.0408 µM (active).
As for `CC1C2CC(CC2C2CCCC(O)C2)C1(C)C` (stereo unspecified), the outcome was inactive.
Regarding `COC(=O)Nc1ccc(Cl)c(Cl)c1`, the AC50 was 55.7 µM (active).
On to `CC(O)C1CCCCC1` (stereo unspecified), for which the result was inactive.
Take `Oc1c(Cl)cc(Cl)c(Cl)c1Cc1c(O)c(Cl)cc(Cl)c1Cl`: the AC50 is 5.86 µM (active).
For `N#Cc1ccc(CC(=O)c2cccc(C(F)(F)F)c2)cc1`, the compound was classed as inactive.
On to `COS(=O)(=O)O`, for which the compound was classed as inactive.
As to `CCCCCCOC(=O)CCC`, the compound was called inactive.
The same measure, in the same setting: then `COC(C)(C)CCCC(C)CC=O` (stereo unspecified), with “inactive”.
Regarding `CSCCC=O`, the outcome was inactive.
Same read-out and setting: then `Brc1ccc(Br)c(Br)c1`, with “inactive”.
For the compound `Cc1cc(C)nc(NS(=O)(=O)c2ccc(N)cc2)n1`, the compound was called inactive.
Same read-out and setting: then `CCOCCOCCOCC`, with “inactive”; and `C=C1C[C@]23C[C@@]1(O)CC[C@H]2[C@@]12C=C[C@H](O)[C@@](C)(C(=O)O1)[C@H]2[C@@H]3C(=O)O`, with “inactive”; and `OCc1cccc(Oc2ccccc2)c1`, with “inactive”.
The same measure, in the same setting: then `C=CCN(CC=C)CC=C`, with “inactive”; and `CC(C)(N=C=O)c1cccc(C(C)(C)N=C=O)c1`, with “inactive”; and `C[Si]1(C)O[Si](C)(C)O[Si](C)(C)O1`, with “inactive”.
`CCOc1ccccc1O`: the compound was classed as inactive.
The same measure, in the same setting: then `Cc1cc(=O)oc2cc(N(C)C)ccc12`, with “inactive”.
Still for that read-out and setting: then `CCCCOCC`, with “inactive”.
On the same count and under the same terms, then `C1CCCCC1`, with “inactive”.
Turning to `CC1=CC[C@@]23C[C@@H]1C(C)(C)[C@@H]2CC[C@H]3C`, the outcome was inactive.
Same read-out and setting: then `O=C1NC2NC(=O)NC2N1` (stereo unspecified), with “inactive”.
In the case of `Nc1ccc(NCCO)c([N+](=O)[O-])c1`, the AC50 is 7.19 µM (active).
As for `CC(C)(CO)[C@@H](O)C(=O)NCCC(=O)O`, the compound was called inactive.
On to `C[Si](C)(C)O[Si](C)(C)C`, for which the result was inactive.
